Publication PMC7819943, “Rice protein-binding microarrays: a tool to detect cis-acting elements near promoter regions in rice”
In all, about 35,000 sequences were measured (“fluorescence intensity (a.u.)”: median about 10,000, highest 2% from about 52,000 on). The sample as a whole holds a higher share of the highest values than the screen did.

biological target: T1, OsWOX13 (Oryza sativa, UniProt Q5QMM3 1-267); assay: protein-binding microarray (RPBM); PBS, 2% BSA, 51.3 ng/ul salmon testes DNA, 50 uM zinc acetate, 200 nM TF, 25 C, 1 h; high values mean tight binding; details: protein: recombinant; tags: N-terminal polyhistidine and DsRed monomer fusion (pET32a); label: CyDye5-dUTP incorporated in the synthesized complementary strand; 3' TTTTT single-stranded linker to array surface; dsDNA, one strand shown
T1 sequence: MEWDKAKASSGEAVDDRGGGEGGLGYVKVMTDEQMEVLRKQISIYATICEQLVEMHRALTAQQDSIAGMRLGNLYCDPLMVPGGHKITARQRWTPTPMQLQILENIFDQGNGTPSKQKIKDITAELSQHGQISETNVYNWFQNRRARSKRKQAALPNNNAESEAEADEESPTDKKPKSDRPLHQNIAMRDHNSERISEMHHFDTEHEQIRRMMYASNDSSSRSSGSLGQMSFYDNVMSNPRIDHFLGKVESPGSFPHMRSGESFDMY
Outline: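 Binding signal is defined as the fluorescence intensity of each feature in arbitrary units, read on an Axon 4000B scanner. Transcription factors with N-terminal polyhistidine and DsRed fusions came from E. coli BL21-CodonPlus and were purified on Ni–NTA. They were incubated at 200 nM for 1 h at 25 °C on a custom Agilent array that had been made double-stranded with Cy5-dUTP, with 50 µM zinc acetate present, and the array was washed.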

| Sequence | binding signal |
| --- | --- |
| TTGATGATGTAACGTACGGTTGATTAATAATAAATTAGGTCGGAGTCACCTAGTGCAG | 18400 fluorescence intensity (a.u.) |
| ATTTTGGTTGATTTGTAAACAGAGGGATTAATTTGTGCATCGGAGTCACCTAGTGCAG | 15400 fluorescence intensity (a.u.) |
| TTGATAGTAAATCAAACATTAATAAAGGCCTGTTCACTTTCGGAGTCACCTAGTGCAG | 8860 fluorescence intensity (a.u.) |
| TTACATGATTATGTTAATTACTACACAATTATAGGGCCTACGGAGTCACCTAGTGCAG | 42500 fluorescence intensity (a.u.) |
| CCATTAGATTAGCACTAATTATCATACTTAGTCATTAGCTCGGAGTCACCTAGTGCAG | 59100 fluorescence intensity (a.u.) |
| AGGAGAAACAATTTGCAATCATCACATTGTTTAAAGAGATCGGAGTCACCTAGTGCAG | 5330 fluorescence intensity (a.u.) |
| CAAAACTGAGTACATTGGATTGGACCATCTAAAAGGAAATCGGAGTCACCTAGTGCAG | 4580 fluorescence intensity (a.u.) |
| GTTCATGCAATAACGTTAATTTGGGACTAGATTAGTATCCCGGAGTCACCTAGTGCAG | 7620 fluorescence intensity (a.u.) |
| GAGCAATTAGGCTTAAAAGATTCGTCTCGCAAATTAGTCGCGGAGTCACCTAGTGCAG | 3540 fluorescence intensity (a.u.) |
| TTCAGTTTCTAGCTGGAAGAGACCTCCTATCATATATTTCCGGAGTCACCTAGTGCAG | 53600 fluorescence intensity (a.u.) |
| TGGAACATTGTTGATTGGCGAGCTGGCACGCATGCTAGGTCGGAGTCACCTAGTGCAG | 18600 fluorescence intensity (a.u.) |
| GTGACATCATAATTTAGATTTAACTTATTCGTGCATATTACGGAGTCACCTAGTGCAG | 9460 fluorescence intensity (a.u.) |
| ATATTGATTGATTGGTTATTCGCAAGAAACATGACTGTTCCGGAGTCACCTAGTGCAG | 63800 fluorescence intensity (a.u.) |
| CTTTATAAATTGTGTCATCTACTCATGTGTGGTAGGTCAACGGAGTCACCTAGTGCAG | 5450 fluorescence intensity (a.u.) |
| CAGTATATAAATAATTTGAATTAGATGAGATATATCCTAGCGGAGTCACCTAGTGCAG | 8160 fluorescence intensity (a.u.) |
| TTTAATTAAATTTAACATTAAATATATTTTGACTATTTGTCGGAGTCACCTAGTGCAG | 53000 fluorescence intensity (a.u.) |
| TTCGTGATTTATATAAAACATTCCCATGTTGAAACCCTAACGGAGTCACCTAGTGCAG | 15400 fluorescence intensity (a.u.) |
| GCTGACAGGGACAATCGGATGGAGCAGAATGTCTGAACGTCGGAGTCACCTAGTGCAG | 11000 fluorescence intensity (a.u.) |
| ACATTTGTGATTTTCCTAGGTAATGGTGAGATTTTATAGGCGGAGTCACCTAGTGCAG | 3220 fluorescence intensity (a.u.) |
| TAATGTGTGTGTATAATTAATTAAGCAGTGAAGTGAATCGCGGAGTCACCTAGTGCAG | 5650 fluorescence intensity (a.u.) |
| AACACATTGGATTGATTGATCTGTCGCGGAACAGATTGACCGGAGTCACCTAGTGCAG | 52300 fluorescence intensity (a.u.) |
| TCTGATTAATTTGACGGCCACAAAATACTTAGTTTGGCAACGGAGTCACCTAGTGCAG | 65000 fluorescence intensity (a.u.) |
| GATTAATTAGGCTCAATATATTCATCTCGCGAATTAGTCCCGGAGTCACCTAGTGCAG | 33000 fluorescence intensity (a.u.) |

| Sequence | binding signal |
| --- | --- |
| GAGATCACATTAACTAATTGATTAACTAATTACTTCATCCCGGAGTCACCTAGTGCAG | 29600 fluorescence intensity (a.u.) |
| TTAAATATAGTTAATTAAACTAGCTAGCTCCTCCGATCCTCGGAGTCACCTAGTGCAG | 12800 fluorescence intensity (a.u.) |
| ACGTAATTATAATTTATTTTATTATGAGTTGTTTTATCACCGGAGTCACCTAGTGCAG | 37000 fluorescence intensity (a.u.) |
| TGTTAATTATGCCCTCGGTCCAATTGTGATATTCTGTTGACGGAGTCACCTAGTGCAG | 38300 fluorescence intensity (a.u.) |
| TAGGTGACAGTTTATTTAATGCTATTGACACTATTCTAGCCGGAGTCACCTAGTGCAG | 8640 fluorescence intensity (a.u.) |
| AGGCTAATTAACAGAGAGGGGACAATATGCAACAACGTATCGGAGTCACCTAGTGCAG | 24000 fluorescence intensity (a.u.) |
| ACTAGCTAACTAAATTTGAAAGAGACTAGCTAGCTGCTTGCGGAGTCACCTAGTGCAG | 6300 fluorescence intensity (a.u.) |
| GCCAACCTTATAGCTAATTATTATATATATTGACTTTAAGCGGAGTCACCTAGTGCAG | 4860 fluorescence intensity (a.u.) |
| TATAAATTTAGTTAAATATATATAAAGAAGTTTGACTTATCGGAGTCACCTAGTGCAG | 9160 fluorescence intensity (a.u.) |
| TTATGATTATTTTAGAATTTTCAAAATCATGGAATATAATCGGAGTCACCTAGTGCAG | 7490 fluorescence intensity (a.u.) |
| TATAATAATTAAAACTCAATCAATCATACGTTAATAGCACCGGAGTCACCTAGTGCAG | 20000 fluorescence intensity (a.u.) |
| ATTAATTAAGTTACTGTGTTACTCCTAGCTACTCCTCCGTCGGAGTCACCTAGTGCAG | 22600 fluorescence intensity (a.u.) |
| GGTAATAGAGAGACCACTAATAAAGATTGTTGTACCTGTGCGGAGTCACCTAGTGCAG | 3690 fluorescence intensity (a.u.) |
| ATGCCTGATTGGAAATCTACTATTACTATTCATGATACCGCGGAGTCACCTAGTGCAG | 58500 fluorescence intensity (a.u.) |
| TTTTATAATTATATAGCACACCCCACTTCACACGCATATCCGGAGTCACCTAGTGCAG | 15300 fluorescence intensity (a.u.) |
| TGATAATTTTAAATTAAATAAGTAAATTTCAGAAAACTATCGGAGTCACCTAGTGCAG | 29700 fluorescence intensity (a.u.) |
| CCAATAATAACACTGATCACTGATCAATCATGGCATCATGCGGAGTCACCTAGTGCAG | 16000 fluorescence intensity (a.u.) |
| TGCCCTTACCTGTGGTTTCTCCCGCGGCGGCGGGGTGGAGCGGAGTCACCTAGTGCAG | 65500 fluorescence intensity (a.u.) |
| TTCACTAATCAATCAACTTAATTTGCTCTGTCAATGTGCACGGAGTCACCTAGTGCAG | 61700 fluorescence intensity (a.u.) |
| CCTTAATTACATTGTATATAGTGATGTATGATTTATTTTACGGAGTCACCTAGTGCAG | 14700 fluorescence intensity (a.u.) |
| AGTCATCAAAATTACGCATGTAATTAGTATATATAATTATCGGAGTCACCTAGTGCAG | 9910 fluorescence intensity (a.u.) |
| TATACAATTATTTAAACAAAATTACCACTTTGCTACAACTCGGAGTCACCTAGTGCAG | 8450 fluorescence intensity (a.u.) |
